Assay results: PubChem BioAssay
Unmarked numbers belong to inactive results. The source made the active and inactive calls.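 The calls were made as follows: active = inhibition above the hit cutoff set in the earlier primary screen (cut at about 27% in these data); inactive = the rest.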

The molecules below were run against Protein phosphatase methylesterase 1 (Homo sapiens) (UniProt Q9Y570) (assay: human PME-1 methylesterase inhibition confirmation – biochemical, fluorescence polarization, FP-Rh probe, triplicate (AID 2171;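 also: 0% = enzyme with DMSO and 100% = wells lacking PME-1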)). Conditions: recombinant PME-1, FP-Rh probe fluorescence polarization; at 5.9 µM; hits give high values.
Protein phosphatase methylesterase 1 (Homo sapiens), sequence (Q9Y570 whole entry, looked up): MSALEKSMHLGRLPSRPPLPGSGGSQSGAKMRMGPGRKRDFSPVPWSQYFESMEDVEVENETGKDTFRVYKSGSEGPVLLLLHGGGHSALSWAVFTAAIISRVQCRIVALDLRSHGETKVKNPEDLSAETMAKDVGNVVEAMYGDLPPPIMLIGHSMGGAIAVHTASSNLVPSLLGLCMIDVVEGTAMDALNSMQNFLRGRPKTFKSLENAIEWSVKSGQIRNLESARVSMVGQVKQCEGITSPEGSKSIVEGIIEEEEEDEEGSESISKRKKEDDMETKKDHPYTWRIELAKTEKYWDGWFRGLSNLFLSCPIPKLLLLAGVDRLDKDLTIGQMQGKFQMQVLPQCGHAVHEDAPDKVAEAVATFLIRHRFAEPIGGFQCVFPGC
Molecule `COc1ccccc1N1CCN(C(=O)C2CCN(S(=O)(=O)c3ccc(C)cc3)CC2)CC1` has an inhibition of 15.3%.
With `N#CC1=C(N)C(C#N)(C#N)C(c2ccncc2)C2CN(C(=O)OCc3ccccc3)CC=C12` (stereo unspecified) the inhibition was 28.3% (active).
With `COc1cc(N=Nc2cccc(S(N)(=O)=O)c2)c2ccccc2c1N` the inhibition was 33.1% (active).
`Cc1cccc2c(N=Nc3ccc(S(=O)(=O)Nc4cccc(Cl)c4)cc3[N+](=O)[O-])c(O)[nH]c12` gave an inhibition of -12.3%.
With `COc1ccc2c(c1)cc(C(=O)N/N=C/c1c(O)c(C(=O)O)cc3ccccc13)n2C` the inhibition was 30% (active).
`O=C1C=C(N2CCOCC2)c2ccccc2C1=O` was tested, and the inhibition was 41% (active).
`CC1=CC(C)(C)N2C(=O)C(=Nc3ccc(O)cc3)c3cccc1c32` gave an inhibition of 4.13%.
In the case of `COc1ccc(N=Nc2nc3cc(Br)c(Br)cc3n2C)c(OC)c1`, the inhibition is reported as 50.6% (active).
Molecule `Oc1nc(Nc2ccccc2)sc1/C=C1\C=Nc2ccccc21` has an inhibition of -2.4%.
In the case of `Oc1ccccc1C1Nc2cccc3cccc(c23)N1`, the inhibition is reported as 24.4%.
With `CS(=O)(=O)N1N=C(c2ccccc2)CC1c1ccc2c(c1)OCO2` (stereo unspecified) the inhibition was -54.8%.
